Measured values from the supplement of paper PMC3414501.
Counter-ions that a name gives are not always drawn.

tested on: S. cerevisiae BY4741 (wild-type), vegetative growth in YPD; test: growth sensitivity score (doubling time z-score vs DMSO controls); higher = slower growth, strongly negative scores also mark growth inhibition (complete suppression), active = hit call of the paper; in the data active = 2 or more and inactive = the rest
How it was run: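 Rich medium in microtiter plates was seeded with Saccharomyces cerevisiae strains BY4741 and AD1-9 at an OD600 of 0.065, and compounds were added as a 1:100 dilution of DMSO stock. A Tecan GENios reader recorded optical density every 15 min for 24 hours, with eight solvent-only wells in each experiment. Average doubling time was the time to reach a set generation point divided by generation number. The growth sensitivity score was the compound mean minus the solvent-only mean, divided by the solvent-only standard deviation.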

**Q.** `C=C1/C(=C\C=C2/CCC[C@]3(C)[C@@H]([C@H](C)/C=C/[C@@H](O)C4CC4)CC[C@@H]23)C[C@@H](O)C[C@@H]1O` [Calcipotriol] (stock concentration (mM, diluted 1:100): 10.1) was tested. Which growth sensitivity score did it give?
**A.** -0.31 (inactive)

**Q.** With `OCCOCCN1CCN(C2=Nc3ccccc3Sc3ccccc32)CC1` [Quetiapine hemifumarate] (stock concentration (mM, diluted 1:100): 7.7) as the molecule, how does the growth sensitivity score read?
**A.** 1.12 (inactive)

**Q.** For `CC(=O)CCCCn1cnc2c1c(=O)n(C)c(=O)n2C` [Lomifylline] (stock concentration (mM, diluted 1:100): 10), which growth sensitivity score is on record?
**A.** 0.79 (inactive)

**Q.** How did the growth sensitivity score turn out when `CN(CCCN1c2ccccc2CCc2ccccc21)CC(=O)c1ccc(Cl)cc1` [Lofepramine] (stock concentration (mM, diluted 1:100): 10) was run?
**A.** 3.15 (active)

**Q.** For `NC[C@H]1CC[C@H](C(=O)Oc2ccc(CCC(=O)O)cc2)CC1` [Cetraxate hydrochloride] (stock concentration (mM, diluted 1:100): 9), which growth sensitivity score is on record?
**A.** 1.25 (inactive)

**Q.** With `N[C@@H](C(=O)N[C@@H]1C(=O)N2C(C(=O)O)=C(CSc3cn[nH]n3)CS[C@H]12)c1ccc(O)cc1` [Seapuron] (stock concentration (mM, diluted 1:100): 8.6) as the molecule, how does the growth sensitivity score read?
**A.** -0.6 (inactive)

**Q.** With `CCCN[C@H]1CCc2nc(N)sc2C1` [Pramipexole hydrochloride] (stock concentration (mM, diluted 1:100): 7.1) as the molecule, how does the growth sensitivity score read?
**A.** -0.39 (inactive)

**Q.** How did the growth sensitivity score turn out when `CN(CCO)CC(O)Cn1cnc2c1c(=O)n(C)c(=O)n2C` (configuration not stated) [Xanthinol nicotinate] (stock concentration (mM, diluted 1:100): 10) was run?
**A.** -1.14 (inactive)

**Q.** With `Cc1cn([C@H]2C=C[C@@H](CO)O2)c(=O)[nH]c1=O` [Stavudine] (stock concentration (mM, diluted 1:100): 10) as the molecule, how does the growth sensitivity score read?
**A.** 0.1 (inactive)

**Q.** With `CCOC(=O)C1=C(COCCN)NC(C)=C(C(=O)OC)C1c1ccccc1Cl` (configuration not stated) [Amlodipine base] (stock concentration (mM, diluted 1:100): 13.9) as the molecule, how does the growth sensitivity score read?
**A.** 14.2 (active)

**Q.** How did the growth sensitivity score turn out when `O=C(c1ccccc1)c1ccc2n1CCC2C(=O)O` (configuration not stated) [Toradol] (stock concentration (mM, diluted 1:100): 6.8) was run?
**A.** 0.91 (inactive)

**Q.** `CCc1c2c(nc3ccc(OC(=O)N4CCC(N5CCCCC5)CC4)cc13)-c1cc3c(c(=O)n1C2)COC(=O)[C@]3(O)CC` [Irinotecan hydrochloride] (stock concentration (mM, diluted 1:100): 8.7) was tested. Which growth sensitivity score did it give?
**A.** -1.27 (inactive)

**Q.** With `CN(C)[C@@H]1C(O)=C(C(=O)NCN2CCCC2)C(=O)[C@@]2(O)C(O)=C3C(=O)c4c(O)cccc4[C@@](C)(O)[C@H]3C[C@@H]12` [Rolitetracycline] (stock concentration (mM, diluted 1:100): 10) as the molecule, how does the growth sensitivity score read?
**A.** -1.17 (inactive)

**Q.** `CN(Cc1cnc2nc(N)nc(N)c2n1)c1ccc(C(=O)N[C@@H](CCC(=O)O)C(=O)O)cc1` [Methotrexate] (stock concentration (mM, diluted 1:100): 14.6) was tested. Which growth sensitivity score did it give?
**A.** -0.16 (inactive)

**Q.** Which growth sensitivity score does the source give for `Cc1c(O)c(=O)ccn1C` [Deferiprone] (stock concentration (mM, diluted 1:100): 10) here?
**A.** 0.2 (inactive)

**Q.** With `CN(CCOc1ccc(CC2SC(=O)NC2=O)cc1)c1ccccn1` (configuration not stated) [Rosiglitazone maleate] (stock concentration (mM, diluted 1:100): 7.6) as the molecule, how does the growth sensitivity score read?
**A.** 1.82 (inactive)

**Q.** With `CC(CCCCC(=O)Nc1ccc(C(F)(F)F)cc1)NCCc1cnc[nH]1` (configuration not stated) (stock concentration (mM, diluted 1:100): 10) as the molecule, how does the growth sensitivity score read?
**A.** -0.06 (inactive)

**Q.** Which growth sensitivity score does the source give for `CC[C@H]1OC(=O)[C@H](C)C(=O)[C@H](C)[C@@H](O[C@@H]2O[C@H](C)C[C@H](N(C)C)[C@H]2O)[C@](C)(OC)C[C@@H](C)C(=O)[C@H](C)[C@H]2N(CCCCn3cnc(-c4cccnc4)c3)C(=O)O[C@]12C` [Telithromycin] (stock concentration (mM, diluted 1:100): 10) here?
**A.** 0.09 (inactive)

**Q.** How did the growth sensitivity score turn out when `COc1ccc2c(c1)c(CC(=O)O)c(C)n2C(=O)c1ccc(Cl)cc1` [Indomethacin] (stock concentration (mM, diluted 1:100): 10.5) was run?
**A.** 0.62 (inactive)

**Q.** How did the growth sensitivity score turn out when `CCc1nn(CCCN2CCN(c3cccc(Cl)c3)CC2)c(=O)n1CCOc1ccccc1` [Nefazodone] (stock concentration (mM, diluted 1:100): 9.3) was run?
**A.** 9.68 (active)

**Q.** Which growth sensitivity score does the source give for `COc1ccc(CCN(C)CCCC(C#N)(c2ccc(OC)c(OC)c2)C(C)C)cc1OC` (configuration not stated) (stock concentration (mM, diluted 1:100): 10) here?
**A.** 0.01 (inactive)

**Q.** How did the growth sensitivity score turn out when `CCN(CC)CC(=O)Nc1c(C)cccc1C` [Lidocaine] (stock concentration (mM, diluted 1:100): 9.6) was run?
**A.** -0.16 (inactive)

**Q.** For `OCc1cccnc1` [3-Pyridinemethanol] (stock concentration (mM, diluted 1:100): 10), which growth sensitivity score is on record?
**A.** -1.12 (inactive)

**Q.** For `COCc1c(C(C)C)nc(C(C)C)c(/C=C/[C@@H](O)C[C@@H](O)CC(=O)O)c1-c1ccc(F)cc1` [Cerivastatin] (stock concentration (mM, diluted 1:100): 10), which growth sensitivity score is on record?
**A.** 28.6 (active)

**Q.** `Cc1cccc(C)c1NC(=O)C(C)N` (configuration not stated) [Tocainide] (stock concentration (mM, diluted 1:100): 10) was tested. Which growth sensitivity score did it give?
**A.** -0.53 (inactive)

**Q.** For `CC(C)C[C@H](NC(=O)[C@@H](COC(C)(C)C)NC(=O)[C@H](Cc1ccc(O)cc1)NC(=O)[C@H](CO)NC(=O)[C@H](Cc1c[nH]c2ccccc12)NC(=O)[C@H](Cc1cnc[nH]1)NC(=O)[C@@H]1CCC(=O)N1)C(=O)N[C@@H](CCCNC(=N)N)C(=O)N1CCC[C@H]1C(=O)NNC(N)=O` [Goserelin acetate] (stock concentration (mM, diluted 1:100): 9.6), which growth sensitivity score is on record?
**A.** -0.77 (inactive)

**Q.** With `CN1CCN(c2nc3cc(C(F)(F)F)ccc3n3cccc23)CC1` (stock concentration (mM, diluted 1:100): 10) as the molecule, how does the growth sensitivity score read?
**A.** 351 (active)

**Q.** `CNCC[C@H](Oc1cccc2ccccc12)c1cccs1` [Duloxetine] (stock concentration (mM, diluted 1:100): 10) was tested. Which growth sensitivity score did it give?
**A.** 11 (active)

**Q.** For `N[C@@H]1CONC1=O` [D-Cycloserine] (stock concentration (mM, diluted 1:100): 10), which growth sensitivity score is on record?
**A.** 1.58 (inactive)

**Q.** How did the growth sensitivity score turn out when `O=[N+]([O-])c1cccc2cn[nH]c12` [7-Nitroindazole] (stock concentration (mM, diluted 1:100): 10) was run?
**A.** 0.06 (inactive)

**Q.** With `CN(C)CCc1c[nH]c2ccc(Cn3cncn3)cc12` [Rizatriptan benzoate] (stock concentration (mM, diluted 1:100): 10) as the molecule, how does the growth sensitivity score read?
**A.** -0.18 (inactive)

**Q.** With `N[C@@H](C(=O)N[C@@H]1C(=O)N2C(C(=O)O)=C(Cl)CS[C@H]12)c1ccccc1` [Cefaclor] (stock concentration (mM, diluted 1:100): 10) as the molecule, how does the growth sensitivity score read?
**A.** 0.84 (inactive)

**Q.** Which growth sensitivity score does the source give for `O=C1CCc2ccc(OCCCCN3CCN(c4cccc(Cl)c4Cl)CC3)cc2N1` [Aripiprazole] (stock concentration (mM, diluted 1:100): 10) here?
**A.** 117 (active)

**Q.** Which growth sensitivity score does the source give for `O=C1c2c(O)cc(O)cc2OC(c2ccc(O)c(O)c2)C1O` (configuration not stated) [Taxifolin] (stock concentration (mM, diluted 1:100): 10) here?
**A.** -0.85 (inactive)

**Q.** `O=C(O)COCCN1CCN([C@H](c2ccccc2)c2ccc(Cl)cc2)CC1` [Levocetirizine] (stock concentration (mM, diluted 1:100): 10.7) was tested. Which growth sensitivity score did it give?
**A.** -0.8 (inactive)

**Q.** How did the growth sensitivity score turn out when `O=C1Nc2ccc(Cl)cc2[C@@](C#CC2CC2)(C(F)(F)F)O1` [Efavirenz] (stock concentration (mM, diluted 1:100): 10.1) was run?
**A.** 40.5 (active)

**Q.** For `CCCN1CCCC[C@H]1C(=O)Nc1c(C)cccc1C` [Ropivacaine hydrochloride] (stock concentration (mM, diluted 1:100): 7.7), which growth sensitivity score is on record?
**A.** -0.74 (inactive)
